In PubChem BioAssay AID1835 (Johns Hopkins Ion Channel Center, 2009):
In all, about 2,400 compounds went through this assay and about 750 (31%) were called active.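 The calls were made as follows: active = median signal gain over dofetilide-blocked control wells reaching their mean plus 3 SD, so readout 1 at least 0; inactive = the rest.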 The list shows a part of the results.

target: Voltage-gated inwardly rectifying potassium channel KCNH2 (Homo sapiens) (UniProt Q12809); assay: modulators restoring hERG flux under dofetilide – cell-based, thallium flux, duplicate retest, dofetilide IC70, confirmation (AID 1835); settings: hERG cell line, FluxOR thallium flux, dofetilide-blocked; at 10 µM; hits give high values
Sequence (Q12809 whole entry, looked up): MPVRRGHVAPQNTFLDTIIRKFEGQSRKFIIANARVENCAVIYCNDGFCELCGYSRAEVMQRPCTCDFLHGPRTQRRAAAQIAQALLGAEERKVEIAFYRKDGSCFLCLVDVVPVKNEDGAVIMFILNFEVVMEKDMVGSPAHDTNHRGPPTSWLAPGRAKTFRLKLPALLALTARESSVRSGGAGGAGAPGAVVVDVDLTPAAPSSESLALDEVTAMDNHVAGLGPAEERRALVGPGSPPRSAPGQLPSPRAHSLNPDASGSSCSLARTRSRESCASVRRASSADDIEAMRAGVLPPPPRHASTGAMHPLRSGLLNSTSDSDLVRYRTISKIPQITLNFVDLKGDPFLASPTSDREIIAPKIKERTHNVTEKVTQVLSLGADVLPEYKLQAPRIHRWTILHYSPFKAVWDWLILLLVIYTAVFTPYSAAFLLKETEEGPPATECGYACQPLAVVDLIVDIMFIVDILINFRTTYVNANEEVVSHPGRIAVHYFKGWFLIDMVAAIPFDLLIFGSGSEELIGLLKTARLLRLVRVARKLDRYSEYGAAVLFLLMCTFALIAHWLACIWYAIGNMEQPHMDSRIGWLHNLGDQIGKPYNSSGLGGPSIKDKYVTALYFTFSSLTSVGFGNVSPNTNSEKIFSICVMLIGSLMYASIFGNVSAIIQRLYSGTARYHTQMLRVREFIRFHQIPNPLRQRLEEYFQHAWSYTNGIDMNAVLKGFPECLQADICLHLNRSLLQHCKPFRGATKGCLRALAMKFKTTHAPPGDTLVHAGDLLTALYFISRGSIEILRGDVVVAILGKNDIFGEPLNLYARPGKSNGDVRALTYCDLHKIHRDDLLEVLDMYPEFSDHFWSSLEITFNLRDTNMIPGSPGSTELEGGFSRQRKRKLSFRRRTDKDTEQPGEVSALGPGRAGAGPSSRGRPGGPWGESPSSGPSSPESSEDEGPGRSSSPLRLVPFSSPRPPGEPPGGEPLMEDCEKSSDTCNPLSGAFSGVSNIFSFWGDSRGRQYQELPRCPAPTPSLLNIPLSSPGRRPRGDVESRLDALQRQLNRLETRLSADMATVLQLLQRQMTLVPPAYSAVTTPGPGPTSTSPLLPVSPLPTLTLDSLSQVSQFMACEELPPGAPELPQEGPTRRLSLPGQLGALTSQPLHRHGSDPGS

Row | SMILES | activity increase over dofetilide control, less the hit threshold
1 | Cc1ccc(CCNC(=O)c2cccc(NC3=NC4CS(=O)(=O)CC4S3)c2)cc1 (stereo not drawn) | -4% (inactive)
2 | CCN(CC)c1ccc(/C=c2\sc3nnc(-c4ccccc4Cl)n3c2=O)cc1 | -11% (inactive)
3 | CCc1c(C)nc(SC)n(CC#N)c1=O | -2% (inactive)
4 | O=C(/C=C/c1ccccc1Cl)c1ccccc(=O)c1O | 13% (active)
5 | Cc1ccsc1/C=C1/SC(=O)N(CC(=O)N2CCCC2)C1=O | -4% (inactive)
6 | CCCCNC(=O)CC(NS(=O)(=O)c1ccc(C)cc1)c1ccco1 (stereo not drawn) | -13% (inactive)
7 | Cc1ccc(C(=O)N/N=C(/CC(=O)c2cccs2)C(F)(F)F)cc1 | 3% (active)
8 | CCCN(CCC)C(=S)NC(=O)c1ccc(-c2ccccc2)cc1 | 97% (active)
9 | COc1cccc(NC(=S)NC(C)c2ccc(OC)c(OC)c2)c1 (stereo not drawn) | -24% (inactive)
10 | O=C(Nc1ccc(Cl)cc1Cl)c1n[nH]c(Cn2cncn2)n1 | -1% (inactive)
11 | COc1ccc(-n2c(=S)[nH]c3ccccc3c2=S)cc1 | -12% (inactive)
12 | O=C(Nc1ccccc1C(=O)O)c1ccc(NC(=O)C2CC2)cc1 | -2% (inactive)
13 | Cc1cc(C)c(-c2cc(NC(=O)COC(=O)c3ccc(NC(=O)CC#N)cc3)n(-c3ccccc3)n2)cc1C | -15% (inactive)
14 | Cc1ccccc1C(=O)NC(=S)Nc1sc2c(c1C#N)CCC(C)C2 (stereo not drawn) | -13% (inactive)
15 | NS(=O)(=O)c1ccc(NC(=S)NCc2cccs2)cc1 | -9% (inactive)
16 | Cc1nn(CC(=O)Nc2ccc(C(=O)N3CCCC3)cc2)c(=O)c2ccccc12 | -11% (inactive)
17 | CCn1c(O)c(N=NC(=S)NCC2CCCO2)c2ccccc21 (stereo not drawn) | -1% (inactive)
18 | Oc1c(Br)cc(Br)cc1C=Nc1ccc2c(c1)OCCO2 | -12% (inactive)
19 | N#Cc1ccccc1OCCN1C(=O)c2ccccc2C1=O | -4% (inactive)
20 | O=C(NC(=S)Nc1nc2ccc(F)cc2s1)c1ccco1 | 65% (active)
21 | C=CCn1c(O)c(N=NC(=S)Nc2ccc(OC)cc2)c2ccccc21 | 4% (active)
22 | C=C(C)CSc1nnc2[nH]c(=O)cc(N)n12 | -19% (inactive)
23 | Cc1cccc(C(=O)NC(=S)N(C)C2CCCCC2)c1 | 21% (active)

Row | SMILES | activity increase over dofetilide control, less the hit threshold
24 | Cc1ccc(NN=Nc2nc3c([nH]2)c(=O)n(C)c(=O)n3C)cc1 | -6% (inactive)
25 | Cc1cc(OCC(=O)Nc2cc(S(=O)(=O)N3CCOCC3)ccc2N2CCCC2)ccc1C(C)C | -7% (inactive)
26 | CC(C)Sc1nc2ccccc2n2cnnc12 | -2% (inactive)
27 | Cc1nc2n(n1)CC(O)CS2 (stereo not drawn) | -14% (inactive)
28 | CC(C)(C)n1nnnc1C(c1cc2cc3c(cc2[nH]c1=O)OCCO3)N1CCSCC1 (stereo not drawn) | -11% (inactive)
29 | COc1ccc(N(C(=O)c2ccco2)S(=O)(=O)c2cccs2)cc1 | -6% (inactive)
30 | Fc1cccc2sc(Nc3nnc(-c4ccccc4)o3)nc12 | 59% (active)
31 | CCOC(=O)c1c(NC(=O)CN2CCN(C(=O)c3ccco3)CC2)sc2c1CCCC2 | 7% (active)
32 | O=c1ccc(N=Nc2ccccc2)ccc1O | 68% (active)
33 | CCN(CC)CCCN1C(=O)c2oc3ccccc3c(=O)c2C1c1cccs1 (stereo not drawn) | 28% (active)
34 | COc1cc(C2NC(=O)NC(C)=C2C(=O)OCC2CCCCC2)ccc1O (stereo not drawn) | -3% (inactive)
35 | CC(C)N(Cc1ccccc1)C(=S)NC(=O)C1(C)CC1(Cl)Cl (stereo not drawn) | 35% (active)
36 | COc1ccc(N2C(=O)CCC(C(=O)O)C2c2ccc(F)cc2)cc1 (stereo not drawn) | -5% (inactive)
37 | CN(CCc1ccccn1)C(=O)CCC1CCCN(C(=O)c2ccsc2)C1 (stereo not drawn) | -5% (inactive)
38 | O=C(N/N=C/c1ccc2cccc(OCc3ccccc3)c2n1)c1ccc(Br)cc1 | -9% (inactive)
39 | C=CCn1c(=S)[nH]c2sc3c(c2c1=O)CCCC3 | 30% (active)
40 | C=CCn1c(=S)[nH]c2sc3c(c2c1=O)CCC3 | 27% (active)
41 | CC(/C=C1\SC(=S)N(c2ccc(C(=O)O)cc2)C1=O)=C\c1ccccc1 | -15% (inactive)
42 | CCOc1ccc(NC(=O)C2C(C(=O)O)C3(Cl)C(Cl)=C(Cl)C2(Cl)C3(Cl)Cl)cc1 (stereo not drawn) | -8% (inactive)
43 | CN(Cc1ccccc1)C(=S)NC(=O)c1cccs1 | 10% (active)
44 | COc1ccccc1C(=O)Nc1ccnn1C1CCN(C(=O)c2ccoc2C)CC1 | -7% (inactive)
45 | O=C(NC(=S)N1CCN(Cc2ccc3c(c2)OCO3)CC1)c1ccc(Cl)cc1 | 21% (active)
46 | Cn1c(CNC(=O)CNC(=O)c2ccc(F)cc2)cc(=O)n(C)c1=O | -15% (inactive)

Row | SMILES | activity increase over dofetilide control, less the hit threshold
47 | O=c1cc(-c2c(F)c(F)c(F)c(F)c2F)oc2ccccc12 | 2% (active)
48 | COc1ccc([N+](=O)[O-])cc1N(CC(=O)NCc1ccco1)S(C)(=O)=O | -21% (inactive)
49 | CCOC(=O)c1cnn(-c2nc(SC)nc3sc4c(c23)CCCC4)c1N | -1% (inactive)
50 | CCOC(=O)C1=NN(C(=O)c2cccc(Br)c2)C(O)(C(C)(C)C)C1 (stereo not drawn) | 79% (active)
51 | O=C(NNC(=O)C12CC3CC(CC(O)(C3)C1)C2)c1ccccc1O | -4% (inactive)
52 | CCOC(=O)c1sc2nc(Cc3ccc(Cl)cc3)[nH]c(=S)c2c1C | 52% (active)
53 | COC(=O)c1ccnc(/C=N/O)c1 | -13% (inactive)
54 | Cc1ccc(S(=O)(=O)N2CCOCC2)cc1NC(=O)COC(=O)c1cccnc1Cl | -15% (inactive)
55 | CC(C)(C)c1ccc(/C=N/NC(=S)Nc2cccnc2)cc1 | -11% (inactive)
56 | CCc1cccc(C)c1NC(=O)Cc1ccsc1 | -12% (inactive)
57 | CCN(Cc1ccc(OC)c(F)c1)C(=O)C1CCCO1 (stereo not drawn) | -3% (inactive)
58 | Cc1nc(-c2ccccc2)cn(O)c1=O | 16% (active)
59 | O=C(CSc1nnc(-c2ccncc2)o1)c1cccc([N+](=O)[O-])c1 | -10% (inactive)
60 | Cc1cccc(C)c1NC(=S)NC(=O)c1ccc(Br)o1 | 73% (active)
61 | COc1cccc(C(=O)NNC(=O)C(=O)Nc2ccc(C)c(Cl)c2)c1 | 54% (active)
62 | CCOC(=O)c1[nH]c(=O)[nH]c1COC(=O)c1cc2ccccc2o1 | -2% (inactive)
63 | O=c1c(O)c(-c2cccs2)oc2ccccc12 | 62% (active)
64 | COc1ccc(OC)c(NC(=O)COC(=O)c2ccc(-n3cnnn3)cc2)c1 | -10% (inactive)
65 | CCOc1ccccc1NC(=O)C(=O)CC(=O)c1ccc(OC)cc1 | 16% (active)
66 | CSc1nc(-c2ccco2)cc(C(F)(F)F)c1C#N | -17% (inactive)
67 | CC(C)(C)NC(=O)C(=O)NNC(=O)c1ccc(C(C)(C)C)cc1 | 38% (active)
68 | Cc1ccsc1/C=N/NC(=O)CNC(=O)c1ccccc1 | -2% (inactive)
